# Structures can show the parent of a compound that is named as a salt.
# Legend:
# Conditions in all cases: incubation time: 27 h, anaerobic, 37 °C;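 for the amine columns active = adjusted P below 0.05 in both replicates with a change the same way and a mean fold change under 0.8 or over 1.25; inactive = the rest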
# [1] = test system: Clostridium sporogenes DSM 1664; assay: growth (OD595) fold change vs plate DMSO controls (fold change (ratio)); higher = more growth
# How it was run: (§1)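 The reported measure is growth: the fold change against the median of DMSO controls on the plate. Absorbance at 595 nm from anaerobic 96-well mGAM cultures grown for 27 h at 37 °C was blank-subtracted, corrected for background with 20 µM compound solutions in water, and converted to OD with a calibration factor of 5. Fold changes above 1.5 appear as NA, and values are the mean of 2 biological replicates.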
# Escherichia coli IAI1 [2] = assay: as above
# How it was run: as §1
# [3] = test system: Klebsiella aerogenes DSM 30053; assay: as above
# How it was run: as §1
# [4] = test system: Ruminococcus gnavus DSM 108212; assay: as above
# How it was run: as §1
# [5] = test system: Klebsiella aerogenes DSM 30053; assay: fold change of Histamine concentration vs plate DMSO controls (fold change (ratio)); higher = more amine produced, active = hit call of the paper (significant change in both replicates, either direction)
# How it was run: (§2)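 Using LC–triple-quadrupole MS with dynamic MRM, amines were quantified against external calibration curves and corrected for drift within each batch. Samples were whole anaerobic mGAM cultures of four gut strains, grown 27 h at 37 °C from OD 0.1 before 1:1 dilution, extracted with cold acetonitrile/methanol containing 0.1% formic acid and centrifuged. Compounds were present at 20 µM final (sweeteners at 50 µM final). The numbers are fold changes versus plate DMSO controls, each the mean of 2 biological replicates.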
# [6] = test system: Clostridium sporogenes DSM 1664; assay: fold change of Tryptamine concentration vs plate DMSO controls (fold change (ratio)); higher = more amine produced, active = hit call of the paper (significant change in both replicates, either direction)
# How it was run: as §2
# [7] = test system: Ruminococcus gnavus DSM 108212; assay: as above
# How it was run: as §2
# Escherichia coli IAI1 [8] = assay: fold change of Putrescine concentration vs plate DMSO controls (fold change (ratio)); higher = more amine produced, active = hit call of the paper (significant change in both replicates, either direction)
# How it was run: as §2
# [9] = test system: Klebsiella aerogenes DSM 30053; assay: as above
# How it was run: as §2
# Escherichia coli IAI1 [10] = assay: fold change of Cadaverine concentration vs plate DMSO controls (fold change (ratio)); higher = more amine produced, active = hit call of the paper (significant change in both replicates, either direction)
# How it was run: as §2
# [11] = test system: Klebsiella aerogenes DSM 30053; assay: as above
# How it was run: as §2
# [12] = test system: Ruminococcus gnavus DSM 108212; assay: fold change of 2-Phenylethylamine concentration vs plate DMSO controls (fold change (ratio)); higher = more amine produced, active = hit call of the paper (significant change in both replicates, either direction)
# How it was run: as §2
Compound,growth [1],growth (Escherichia coli IAI1 [2]),growth [3],growth [4],fold change of Histamine concentration [5],fold change of Tryptamine concentration [6],fold change of Tryptamine concentration [7],fold change of Putrescine concentration (Escherichia coli IAI1 [8]),fold change of Putrescine concentration [9],fold change of Cadaverine concentration (Escherichia coli IAI1 [10]),fold change of Cadaverine concentration [11],fold change of 2-Phenylethylamine concentration [12]
CC(C)Oc1ccc2c(=O)c(-c3ccccc3)coc2c1 [Ipriflavone] (20 µM),0.986,1.01,0.992,1.03,1 (inactive),1.01 (inactive),1.04 (inactive),0.98 (inactive),1.02 (inactive),1.04 (inactive),0.989 (inactive),1.02 (inactive)
CCC(=O)c1ccc(O)cc1 [Paroxypropione] (20 µM),0.967,0.989,0.996,1,1.03 (inactive),0.946 (inactive),1.02 (inactive),1.01 (inactive),1.02 (inactive),1.01 (inactive),1.01 (inactive),0.952 (inactive)
CC(C(=O)O)c1ccc2c(c1)[nH]c1ccc(Cl)cc12 (stereo not drawn) [Carprofen] (20 µM),1.05,1.02,0.996,1.1,1.07 (inactive),0.958 (inactive),1.03 (inactive),1.05 (inactive),0.99 (inactive),1.03 (inactive),0.995 (inactive),1.06 (inactive)
COc1cc(N)c(Cl)cc1C(=O)NC1CCN(CCCOc2ccc(F)cc2)CC1OC (stereo not drawn) [Cisapride] (20 µM),0.913,0.988,0.969,0.705,0.959 (inactive),0.972 (inactive),0.922 (inactive),1 (inactive),0.983 (inactive),1.02 (inactive),0.993 (inactive),0.929 (inactive)
COc1ccc2c(c1)c(CC(=O)O)c(C)n2C(=O)c1ccc(Cl)cc1 [Indomethacin] (20 µM),0.988,1,1.02,1.04,0.997 (inactive),0.988 (inactive),0.981 (inactive),1.01 (inactive),1.01 (inactive),1 (inactive),0.989 (inactive),0.979 (inactive)
C[C@@H]1[C@H](O)[C@@H](C)/C=C/C=C/C=C/C=C/C=C/C=C/C=C/[C@H](O[C@@H]2O[C@H](C)[C@@H](O)[C@H](N)[C@@H]2O)C[C@@H]2O[C@](O)(C[C@@H](O)C[C@@H](O)[C@H](O)CC[C@@H](O)C[C@@H](O)CC(=O)O[C@H]1C)C[C@H](O)[C@H]2C(=O)O [Amphotericin B] (20 µM),0.881,1.01,0.982,0.469,1.01 (inactive),0.985 (inactive),1.09 (inactive),1.23 (inactive),0.957 (inactive),1.09 (inactive),1.14 (inactive),1.25 (inactive)
O=C(O)c1cccnc1 [Niacin] (20 µM),0.979,1.07,1.01,0.963,0.97 (inactive),0.994 (inactive),1.03 (inactive),1 (inactive),1.03 (inactive),0.981 (inactive),1.02 (inactive),0.993 (inactive)
C/C(=C1\CCOC(=O)S1)N(C=O)Cc1cnc(C)nc1N [Cycotiamine] (20 µM),0.964,0.988,0.991,1.01,1.01 (inactive),1.02 (inactive),1.03 (inactive),0.971 (inactive),1.01 (inactive),1.01 (inactive),0.999 (inactive),1.06 (inactive)
CCCCNC(=O)NS(=O)(=O)c1ccc(C)cc1 [Tolbutamide] (20 µM),0.926,0.985,0.957,0.746,1.04 (inactive),1.02 (inactive),1.01 (inactive),0.978 (inactive),0.988 (inactive),1 (inactive),1 (inactive),1.04 (inactive)
CCC(=O)O[C@]1(C(=O)CCl)[C@@H](C)C[C@H]2[C@@H]3CCC4=CC(=O)C=C[C@]4(C)[C@@]3(F)[C@@H](O)C[C@@]21C [Clobetasol propionate] (20 µM),1.36,1.06,1.06,0.908,0.98 (inactive),1.02 (inactive),0.96 (inactive),0.988 (inactive),1.02 (inactive),1.01 (inactive),0.999 (inactive),0.936 (inactive)
C[C@H](CCC(=O)O)[C@H]1CC[C@H]2[C@@H]3CC[C@@H]4C[C@H](O)CC[C@]4(C)[C@H]3CC[C@]12C [Lithocholic acid] (20 µM),1.13,1.01,1.19,0.903,0.9 (inactive),1.03 (inactive),1.05 (inactive),1.06 (inactive),0.999 (inactive),0.975 (inactive),1.03 (inactive),1.09 (inactive)
Nc1ccc(S(=O)(=O)Nc2nccs2)cc1 [Sulfathiazole] (20 µM),0.969,0.979,1.03,0.853,1 (inactive),0.968 (inactive),1.03 (inactive),0.955 (inactive),1.02 (inactive),1.03 (inactive),1.01 (inactive),1.03 (inactive)
C#C[C@]1(O)CC[C@H]2[C@@H]3CCC4=CC(=O)CC[C@@H]4[C@H]3CC[C@@]21CC [(D-) Norgestrel] (20 µM),1.06,0.994,1.02,0.996,1.05 (inactive),1.01 (inactive),1.01 (inactive),0.982 (inactive),0.998 (inactive),1.03 (inactive),0.985 (inactive),0.978 (inactive)
CC(=O)Nc1cccc(O)c1 [Metacetamol] (20 µM),0.961,1.03,1.01,0.966,1.01 (inactive),0.941 (inactive),0.999 (inactive),1.02 (inactive),0.992 (inactive),1 (inactive),0.988 (inactive),0.962 (inactive)
COc1cc(C)c(/C=C/C(C)=C/C=C/C(C)=C/C(=O)O)c(C)c1C [Acitretin] (20 µM),0.986,1.1,1.02,1.09,0.97 (inactive),0.967 (inactive),0.962 (inactive),1.18 (inactive),0.996 (inactive),0.971 (inactive),1.01 (inactive),0.99 (inactive)
NS(=O)(=O)c1cc(C2(O)NC(=O)c3ccccc32)ccc1Cl (stereo not drawn) [Chlorthalidone] (20 µM),0.955,0.977,1,1.17,1.09 (inactive),1 (inactive),1.03 (inactive),0.992 (inactive),1.03 (inactive),0.973 (inactive),0.983 (inactive),1.04 (inactive)
Nc1nc(=S)c2ncn([C@@H]3O[C@H](CO)[C@@H](O)[C@H]3O)c2[nH]1 [Thioguanosine] (20 µM),0.927,0.951,1.03,0.773,0.953 (inactive),0.981 (inactive),0.955 (inactive),0.479 (inactive),1.01 (inactive),0.903 (inactive),1.03 (inactive),0.925 (inactive)
CO/N=C(\C(=O)N[C@@H]1C(=O)N2C(C(=O)[O-])=C(C[n+]3cccc4c3CCC4)CS[C@H]12)c1csc(N)n1 [Cefpirome sulfate] (20 µM),0.00168,0.00447,0.0713,0.108,0.122 (active),0.0112 (active),0.0828 (active),0.213 (active),0.347 (active),0.645 (inactive),1.09 (inactive),0.0627 (active)
CC(C)Nc1cccnc1N1CCN(C(=O)c2cc3cc(NS(C)(=O)=O)ccc3[nH]2)CC1 [Delavirdine] (20 µM),1.03,1.01,0.995,0.754,1.04 (inactive),0.965 (inactive),1.05 (inactive),0.984 (inactive),0.906 (inactive),1.04 (inactive),1.05 (inactive),1.04 (inactive)
CN1CCCCC1CCN1c2ccccc2Sc2ccc([S+](C)[O-])cc21 (stereo not drawn) [Mesoridazine besylate] (20 µM),1.12,0.991,0.974,0.756,1.1 (inactive),0.992 (inactive),1.02 (inactive),1 (inactive),1.02 (inactive),1.01 (inactive),0.978 (inactive),0.987 (inactive)
O=C(Nc1ccccc1)OCC(CN1CCCCC1)OC(=O)Nc1ccccc1 (stereo not drawn) [Diperodon hydrochloride] (20 µM),1.11,0.998,0.962,0.942,1.05 (inactive),0.94 (inactive),0.952 (inactive),0.975 (inactive),1.03 (inactive),1.03 (inactive),0.976 (inactive),0.923 (inactive)
CCOC(=O)[C@H](CCc1ccccc1)N[C@@H](C)C(=O)N1CCC[C@H]1C(=O)O [Enalapril maleate] (20 µM),1.07,1.07,1.05,1.15,0.936 (inactive),1 (inactive),1.09 (inactive),1.03 (inactive),0.959 (inactive),0.967 (inactive),1.02 (inactive),1.1 (inactive)
C#C[C@]1(OC(C)=O)CC[C@H]2[C@@H]3CCC4=C[C@@H](OC(C)=O)CC[C@@H]4[C@H]3CC[C@@]21C [Ethynodiol diacetate] (20 µM),0.766,0.814,1.02,1.14,0.897 (inactive),0.966 (inactive),1.01 (inactive),0.894 (inactive),1 (inactive),1.09 (inactive),1.02 (inactive),1.02 (inactive)
NC(=O)N/N=C/c1ccc([N+](=O)[O-])o1 [Nitrofural] (20 µM),1.07,1,0.973,0.979,0.768 (inactive),0.906 (inactive),0.792 (active),0.6 (active),0.947 (inactive),1.22 (inactive),1.01 (inactive),0.836 (inactive)
